These results are taken from PubChem BioAssay AID686978 (National Center for Advancing Translational Sciences (NCATS), 2013).

Among all 420,000 compounds or so, about 64,000 (15%) were called active. Another 27% or so got no clear call; they are omitted. Only a sample is shown. A number with no mark means an inactive call. The call rests on the fitted dose curve; in most records, active means well fitted inhibition curve with a large enough effect; inconclusive means small, poorly fitted or top-dose-only effect; inactive means flat fitted curve, though single readings scatter.
On the % scale 0 is the no-effect control and ±100 the full control effect; potency means the concentration at half of the fitted maximal effect.

The nature of the test: qHTS for Inhibitors of human tyrosyl-DNA phosphodiesterase 1 (TDP1): qHTS in cells in absence of CPT. Further: nearly all actives have a fitted effect of over 55% in size. The conditions noted are these: DT40 Tdp1-/- hTDP1 cells, no CPT, ATP luminescence, 48 h; activity change, negative = growth inhibition: at 46.2 µM (top of the series). The procedure, abridged:
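DT40 Tdp1-/-;hTDP1 cells, no CPT (DMSO vehicle only), 400 cells/well; compounds pin-transferred; ≥48 hr, 37 °C; CellTiter-Glo 30 min RT dark, luminescence read.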
In general terms: qHTS replaces the single test concentration by a dilution series.
Take `O=C(COC(=O)/C=C/c1ccc(OC(F)F)cc1)NC1CCCCC1`: the “activity change, negative = growth inhibition” value is -11%.
Turning to `O=C(CSc1nnc(Cc2ccccc2)n1-c1ccccc1)N1CCOCC1`, the “activity change, negative = growth inhibition” value is -0.859%.
For `CCOC(=O)Cn1nnnc1C`, the “activity change, negative = growth inhibition” value is -9.63%.
In the case of `Cc1onc(-c2ccc(Cl)cc2)c1-c1ccnn1S(=O)(=O)c1ccc(Cl)cc1`, the Potency was 16.4 µM (active).
In the case of `CCOCCCNC(=O)C(NC(=O)c1ccc(=O)[nH]c1)c1ccc(Cl)cc1` (stereo not given), the “activity change, negative = growth inhibition” value is -14.6%.
For the compound `CC1(c2cccc(N)c2)OCCO1`, the “activity change, negative = growth inhibition” value was 1.06%.
For `C#CCOc1ccc(/C=C2/C(=O)NN(c3ccccc3)C2=O)cc1OC`, the “activity change, negative = growth inhibition” value was -5.13%.
For the compound `C[C@@H]1CN([C@@H](C)CO)S(=O)(=O)c2ccc(C#Cc3cccc(F)c3)cc2O[C@H]1CN(C)S(=O)(=O)c1cn(C)cn1`, the Potency is 23.1 µM (active).
With `Cc1cc(C)cc(N(CCC#N)C(=O)CN2C(=O)NC3(CCCC3)C2=O)c1`, the “activity change, negative = growth inhibition” value is -12.4%.
For the compound `CCOc1ccc(NC(=O)N(CC(C)C)CC(C)C)cc1`, the “activity change, negative = growth inhibition” value is -17.9%.
Take `Cc1ccc(Cn2c(C)nc3c(c2=O)c2nc4ccccc4nc2n3Cc2ccco2)cc1`: the Potency was 23.1 µM (active).
On to `Cc1cccc(OCc2nnc(SCn3nnc4ccccc4c3=O)o2)c1`, for which the “activity change, negative = growth inhibition” value is -13%.
Consider `Cc1cc(C)c(NC(=O)CN2CCOCCOCCOCCOCC2)c(C)c1`, for which the “activity change, negative = growth inhibition” value was -14.6%.
For `O=C(CN1C(=O)NC2(CCCCCC2)C1=O)NCc1ccc(F)cc1`, the “activity change, negative = growth inhibition” value was 3.82%.
The same measure, in the same setting: as for `O=C(CSc1ncn[nH]1)N/N=C/c1ccc(F)cc1`, the figure is -2.04%; as for `O=C(CSc1ccc(-c2ccc(-n3cccn3)cc2)nn1)Nc1ccc([N+](=O)[O-])cc1`, -3.72%.
Consider `CN(C)CCSc1nc(N)c2c3c(sc2n1)COC(C)(C)C3`, for which the “activity change, negative = growth inhibition” value is -19.5%.
`Cc1cc(NC(=O)CSC2=NS(=O)(=O)c3cc(Cl)ccc3N2)no1`: the “activity change, negative = growth inhibition” value was 11.7%.
Still for that read-out and setting: the value for `CNc1cc(-c2c(OC)cccc2OC)ncn1` was 1.04%.
Turning to `O=C(NCCCN1CCOCC1)c1cc2c(s1)CCC2`, the “activity change, negative = growth inhibition” value is -0.232%.
With `CC1O[C@@H](Oc2c(-c3ccc(O)c(O)c3)oc3cc(O)cc(O)c3c2=O)C(O)C(O)C1O` (stereo not given in full), the “activity change, negative = growth inhibition” value is -21.7%.
Take `CC1=Nc2cc(C(=O)NCc3ccc(C)cc3)ccc2Sc2ccc(Cl)cc21`: the Potency is 20.6 µM (active).
On to `COc1ccc(C(=O)NN(C)c2nc(-c3ccccc3)cc(C)c2S(C)(=O)=O)cc1`, for which the Potency was 18.4 µM (active).
For `O=C(CCN1C(=O)c2ccccc2C1=O)Nc1cccc(F)c1`, the “activity change, negative = growth inhibition” value was 17.3%.
The same measure, in the same setting: as for `CCc1ccc(NC(=O)c2cc(S(=O)(=O)N3CCCC(C)C3)cn2C)cc1` (stereo not given), the figure is -0.723%.
In the case of `COC(=O)c1sccc1-n1cccc1C(=O)C(=O)N1CCCCC1`, the “activity change, negative = growth inhibition” value is -10.5%.
As for `Cc1ccccc1NC(=O)CSC(=O)c1ccccc1`, the “activity change, negative = growth inhibition” value is -114%.
For the compound `O=C(NC1CCN(Cc2ccccc2)CC1)c1ccccc1F`, the “activity change, negative = growth inhibition” value is -1.29%.
In the case of `O=C(Cc1cccs1)Nc1nnc(SCc2ccc(F)cc2)s1`, the “activity change, negative = growth inhibition” value was -8.66%.
`CSCC[C@H](NC(=O)NCCc1ccc(F)cc1)C(=O)O`: the “activity change, negative = growth inhibition” value is -4.91%.
Turning to `COc1ccc(N2C(=O)C3CCCN3C2c2cccs2)cc1` (stereo not given), the “activity change, negative = growth inhibition” value is -5.08%.
As for `CSCc1nnc(NC(=O)c2ccc(S(=O)(=O)N3CCCCC3C)cc2)o1` (stereo not given), the Potency is 20.6 µM (active).
With `CCCCCC1CC(COc2ccccc2)OC1=O` (stereo not given), the “activity change, negative = growth inhibition” value was 0.957%.
Consider `O=C(N/C(=C\c1ccc(O)cc1)C(=O)N1CCCCC1)c1ccccc1`, for which the “activity change, negative = growth inhibition” value was 12.8%.
In the case of `Cc1occc1C(=O)NNC(=S)NCC(C)C`, the “activity change, negative = growth inhibition” value was -1.82%.
In the case of `O=C(Nc1ccc2oc(-c3ccc(O)c(Br)c3)nc2c1)c1cc2ccccc2o1`, the “activity change, negative = growth inhibition” value was -8.41%.
`Cc1nc2c(OCc3ccc(Cl)cc3Cl)cccn2c1N(C)CC1CC1`: the Potency was 16.4 µM (active).
On to `O=C(Oc1cccc(N2C(=O)C3C4c5ccccc5C(c5ccccc54)C3C2=O)c1)c1ccco1` (stereo not given), for which the Potency was 29.1 µM (active).
In the case of `COc1cccc(-c2cnc3c(NC(C)=O)cc(-c4cc(F)ccc4OC)cn23)c1`, the Potency is 23.1 µM (active).
Regarding `CN(C(=O)c1ccccn1)c1nnc(-c2ccccn2)s1`, the “activity change, negative = growth inhibition” value is -6.67%.
Take `O=C(O)CCCC(=O)N1N=C(c2ccco2)CC1c1ccco1` (stereo not given): the “activity change, negative = growth inhibition” value is -3.36%.
As for `Cc1ccc(-n2c(C)cc(C(=O)CN3C(=O)C(=O)N(C4CCCC4)C3=O)c2C)cc1`, the Potency is 25.9 µM (active).
As to `c1n[nH]c(NCc2ccc3c(c2)OCO3)n1`, the “activity change, negative = growth inhibition” value is -9.16%.
As to `COc1ccc(CN2CCCCC2C)cc1OC` (stereo not given), the “activity change, negative = growth inhibition” value was 13.3%.
As for `CC(=O)c1ccc(NC(=O)CSC(=S)N2CCCC2)cc1`, the “activity change, negative = growth inhibition” value was -0.101%.
Take `COc1ccccc1C(=O)NCC(=O)OCC(=O)NNC(=O)c1ccc(Br)cc1`: the “activity change, negative = growth inhibition” value is -3.83%.
As for `CCOc1ccc(NS(=O)(=O)c2ccc(N)cc2)nn1`, the “activity change, negative = growth inhibition” value is -12.4%.
With `CCc1ccc(NC(=O)Cn2nc(C)c([N+](=O)[O-])c2C)cc1`, the “activity change, negative = growth inhibition” value was -5.71%.
Take `CCOC(=O)C1(Cc2ccc(O)cc2)NC(c2ccccc2F)C2C(=O)N(C)C(=O)C21` (stereo not given): the Potency was 20.6 µM (active).
On to `COc1ccc(/C=C/c2nnc(NC(=O)C(C)C)s2)cc1`, for which the “activity change, negative = growth inhibition” value was -19.3%.
`O=C(O)CC(c1ccccc1F)N1Cc2ccccc2C1=O` (stereo not given): the “activity change, negative = growth inhibition” value was 2.01%.
Same read-out and setting: the value for `COc1cccc(CNC(=O)CN2C(=O)NC(Cc3ccccc3)(c3ccccc3)C2=O)c1` (stereo not given) was -3.32%; that for `COc1ccc(-n2nc(C(=O)NCC(=O)N3CCC(C(N)=O)CC3)c3ccccc3c2=O)cc1OC` was -4.08%; that for `Cc1ccccc1NC(=O)c1nn(-c2ccc(F)c(F)c2)ccc1=O` was 0.98%.
On the same count and under the same terms, the value for `ClC1(Cl)CC1CSc1ncn[nH]1` (stereo not given) was 12.6%.
